Ba/F3 V617F tox: loss of viability in JAK2V617F-driven Ba/F3 cells; Ba/F3 EpoR-JAK2V617F viability, ATP luminescence; inhibition, % at 5.6 µM; 220,000 compounds, 1.1% hits;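 active means inhibition above the campaign mean plus 3 SD over all tested compounds, cut at about 24% in these data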;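 further: cytokine-independent growth of Ba/F3 cells driven by EpoR plus mutant JAK2; 0% = DMSO-treated cells and 100% = JAK inhibitor I control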
aSyn UTR inh: MLPCN primary screen, SNCA 5' untranslated region. alpha-synuclein 5'UTR reporter, inhibitor activity. inhibition, % (tested at 7.5 µM). 300,000 compounds, 0.82% hits. AID 1813; in the data active means inhibition above about 60%;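 further: H4 neuroglioblastoma cells stably carrying SNCA 5'UTR luciferase fusion; 0% = DMSO wells and 100% = positive control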
KLF5 inh: kruppel-like factor 5 inhibition | DLD-1 KLF5 promoter-luciferase reporter, luminescence | inhibition, % at 5 µM | 290,000 compounds, 0.23% hits;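 active means inhibition above a per-plate limit of that plate's mean compound inhibition plus 3 SD, cut at about 60% in these data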;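 further: 0% = DMSO wells and 100% = LY294002 at 200 µM; higher means less KLF5 promoter-driven luciferase light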
APP transl inh: APP translation inhibition | AID 1285 | inhibition, % at 2 µM | SH-SY5Y APP 5'UTR-luciferase reporter, luminescence | 190,000 compounds, 0.82% hits;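 active means inhibition above a set limit, derived from the sample mean plus 3 SD, cut at about 45% in these data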
IEC-6 tox: kills IEC-6 intestinal cells in KLF5 counter-screen | IEC-6 cytotoxicity, luminescence viability | inhibition, % at 5 µM | 290,000 compounds, 0.78% hits;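 further: 0% = plate median of test compound wells and 100% = cytotoxic reference compound wells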
BaF3 tox: counter-screen for JAK2V617F inhibitors: parental Ba/F3 viability inhibitors. CellTiter-Glo ATP luminescence. inhibition, % at 5.6 µM. 220,000 compounds, 1.1% hits;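 active means inhibition above a per-campaign cutoff, the mean inhibition of all tested compounds plus 3 SD, cut at about 27% in these data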;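 further: 0% = DMSO wells and 100% = JAK Inhibitor I control wells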
IEC-6 cytotox cf: confirmation of cytotoxic compounds in rat IEC-6 intestinal epithelial cells. 1,900 compounds, 63% hits. shares compounds with IEC-6 tox. IEC-6 rat intestinal epithelial viability, luminescence. AID 1907. inhibition, % at 5 µM;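 further: 0% = vehicle and 100% = reference cytotoxic drug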
Active calls of the source: *; i = inactive; . = no result given. Shown are actives, neighbours in structure and some others; about 2.2% of the full set was active somewhere. Unless noted, no stated cut-off is given here; in the data, active means inhibition above about 22%; inactive means the rest.

SMILES	Ba/F3 V617F tox	aSyn UTR inh	KLF5 inh	APP transl inh	IEC-6 tox	BaF3 tox	IEC-6 cytotox cf
Cc1ccc(/C=C/C(=O)NC(=S)Nc2ccc(S(=O)(=O)Nc3cc(C)on3)cc2)cc1	.	17.0	-17.1	.	-6.6	.	.
COc1cc(C(=O)Nc2ccccc2C(=O)Nc2ccccn2)cc(OC)c1OC	.	-66.5	33.8	.	32.8*	.	21.4
O=C(Nc1ccc(-c2nc3ncccc3o2)cc1)c1ccc([N+](=O)[O-])o1	.	100.3*	13.8	.	80.0*	.	8.3
COc1ccc(NC(=O)c2nc(S(=O)(=O)Cc3cccc(C)c3)ncc2Cl)c(OC)c1	.	82.4*	24.4	.	65.7*	.	20.1
Cc1ccc(C(=O)Nc2ccccc2N2CCCCC2)o1	.	-4.4	-16.9	.	-0.3	.	.
NC(=S)N/N=C/c1ncc(C(F)(F)F)cc1Cl	1.2	60.5	33.5	.	-7.7	-5.1	.
CC(OC(=O)Cc1c[nH]c2ccccc12)C(=O)Nc1ccccc1[N+](=O)[O-] (stereo unspecified)	.	11.8	.	.	.	.	.
COc1cccc(-n2c(-c3ccc4[nH]c(C)c(C)c4c3)n[nH]c2=S)c1	3.9	3.9	-25.2	-2.2	48.3*	6.2	45.6*
CN(C)C(=S)Nc1nc2ccccc2s1	2.9	-136.6	-181.6	-63.4	30.2*	3.5	-5.2
O=c1ccn(CCCBr)c(=O)[nH]1	-0.2	0.2	-31.2	.	1.4	-3.6	.
O=C(NCc1ccccc1Cl)C1CCC(CNc2nc(=S)[nH]c3ccccc23)CC1 (stereo unspecified)	-0.3	16.6	-14.8	-3.7	-1.1	7.6	.
COC(=O)c1ccc(C)c(NS(=O)(=O)c2ccc(OC)cc2)c1	79.7*	81.9*	52.6	93.8*	87.3*	75.0*	59.3*
COc1ccc(-c2cc(C)no2)cc1S(=O)(=O)N(C)c1ccc(C)cc1	.	-9.1	22.7	.	28.3*	.	24.6*
Cc1cnc(C(=O)Nc2cccc3cccnc23)cn1	89.6*	-24.9	-0.8	73.7*	91.4*	33.5*	18.1
CCOC(=O)c1sc2nc(CSc3ccccc3)nc(N3CCC(C(N)=O)CC3)c2c1C	1.9	17.7	-5.7	-9.8	3.2	4.7	.
NS(=O)(=O)c1ccc(CCNC(=O)CSc2nc3ccccc3c(=O)n2CC2CCCO2)cc1 (stereo unspecified)	.	21.6	-19.4	.	2.4	.	.
CCSc1nnc(NC(=O)c2cccc(OCc3c(C)noc3C)c2)s1	0.3	-24.6	-45.4	-17.4	1.4	8.0	.
COc1cc(C2=NOC(C(=O)NCc3ccco3)C2)cc(OC)c1OC (stereo unspecified)	43.5*	11.8	27.0	6.3	25.5*	51.0*	43.6*
COc1ccc(CCn2c(N3CCN(C)CC3)nc3c2c(=O)[nH]c(=O)n3C)cc1	-0.6	-3.9	-36.6	3.4	3.4	5.2	.
Cc1cc(NC(=O)CSc2nnc3c(C)cc4c(C)ccc(C)c4n23)no1	2.2	-14.9	52.4	13.6	54.9*	9.9	21.5
CC(C)(CNC(=O)CCNC(=O)c1ccc(Br)cc1)N1CCOCC1	.	-2.8	.	.	.	.	.
O=C(N/N=C/c1ccc(O)cc1O)c1ccc(CN2C(=O)c3cccc4cccc2c34)cc1	18.7	62.5*	44.6	60.5*	34.3*	4.9	51.7*
COc1ccc(-n2c(=S)[nH]c3cc(C(=O)Nc4ccc(F)cc4)ccc3c2=O)c(OC)c1	.	-141.9	50.2	.	31.6*	.	17.7
O=C(Nc1ccc(-n2cccn2)cc1)C1CCCCN1Cc1cccc2c1OCO2 (stereo unspecified)	.	-2.1	39.3	.	54.1*	.	36.9*
O=C(CCc1ccccc1)NNC(=O)Nc1ccc(F)c(Cl)c1	.	6.6	0.9	.	6.8	.	.
SMILES	Ba/F3 V617F tox	aSyn UTR inh	KLF5 inh	APP transl inh	IEC-6 tox	BaF3 tox	IEC-6 cytotox cf
O=C(Nc1cccc(NC(=O)c2ccccc2Cl)c1)c1ccc([N+](=O)[O-])o1	.	85.8*	10.1	.	101.0*	.	48.9*
O=C(Nc1ccc(F)cc1)c1nc(S(=O)(=O)Cc2ccccc2)ncc1Cl	.	66.6*	17.9	.	90.7*	.	11.8
O=C(Oc1c(-c2ccccc2)c(=O)n2c3c(cccc13)CC2)c1ccccc1	1.3	-23.9	0.2	.	-1.5	-7.4	.
O=C1C=C(NCCN2CCOCC2)C(=O)c2cnccc21	7.7	131.5*	29.7	12.7	99.3*	10.5	100.4*
Cc1ccc(-c2nn(-c3ccccc3)cc2C=C2C(=O)CC(C)(C)CC2=O)cc1	1.1	-94.0	-65.9	-71.4	2.0	1.4	.
O=C(COC(=O)C1CCN(c2ccc(C(F)(F)F)cn2)CC1)Nc1ccc(F)cc1[N+](=O)[O-]	.	-0.6	.	.	.	.	.
O=C(NCc1ccncc1)c1cc(F)c(F)cc1Cl	-3.2	4.6	6.6	-5.2	1.8	1.6	.
CCOc1cc(NC(=O)c2cccs2)c(OCC)cc1NC(=O)CCC(=O)NCc1ccccn1	80.7*	6.4	36.6	.	57.2*	64.1*	12.1
COc1ccc2[nH]c(=O)c(CN(CCO)S(=O)(=O)c3c(C)ccc4nsnc34)cc2c1	-1.9	14.8	-11.0	-0.7	1.9	-1.6	.
CCN1/C(=C/c2ccc3cc(C)ccc3[n+]2CC)Sc2cc(C)ccc21	99.3*	.	16.9	63.1*	34.8*	84.8*	33.9*
NS(=O)(=O)c1ccc(NC(=O)CN2C(=O)C3C4C=CC(C4)C3C2=O)cc1 (stereo unspecified)	1.6	-3.4	-20.5	-4.8	2.0	2.8	.
CCSCCOC(=O)C1=C(C)N(C)C(=O)NC1c1ccc2c(c1)OCO2 (stereo unspecified)	.	-3.9	-10.3	.	-0.9	.	.
Cc1cc(C(=O)OCC(=O)NCc2ccco2)c(C)n1-c1ccc(F)cc1	-0.6	80.4*	-4.3	75.2*	45.3*	4.0	57.2*
O=C(Nc1nc2ccc(F)cc2s1)c1ccc(N2CCCC2=O)cc1	.	-154.9	.	.	.	.	.
COc1ccc(C2c3cc(OC)c(OC)cc3CCN2S(C)(=O)=O)cc1OC (stereo unspecified)	75.5*	22.4	2.4	15.3	36.4*	57.5*	9.7
CC(=O)Nc1ccc(-c2ccc(NC(C)=O)cc2)cc1	-2.1	-60.2	-50.0	-22.3	4.5	3.4	.
Cc1[nH]c2ccccc2c1/C=N/Nc1nncn1N	7.0	.	-27.1	-134.1	101.9*	4.1	-13.5
COc1cccc(Oc2ccc(S(=O)(=O)N3CCCC3)cc2[N+](=O)[O-])c1	.	-10.7	-58.9	.	-4.2	.	.
Cc1cc2ccccn2c1C(=O)c1cc([N+](=O)[O-])cc([N+](=O)[O-])c1	-3.3	2.3	3.8	-34.3	3.3	-2.7	.
COc1ccc(C(=O)N/N=C/c2sc3ccccc3c2O)cc1	0.7	83.8*	-12.5	50.9*	27.0*	7.4	12.3
COc1ccc(-n2c(C)cc(/C=N/Nc3nnc(C)n3N)c2C)cc1	15.9	24.0	10.9	-4.2	100.2*	5.1	-4.2
O=C(Nc1ccc(N2CCN(Cc3ccccc3F)CC2)cc1)c1ccc([N+](=O)[O-])o1	.	104.7*	18.8	.	71.8*	.	32.5*
c1ccc2c(NCCc3c[nH]c4ccccc34)c3ccccc3nc2c1	.	i	-18.8	.	22.4*	.	15.7
O=C1CCCN1CCC(=O)N1CCCC(Nc2ccc(F)c(F)c2)C1 (stereo unspecified)	.	6.3	-53.9	.	0.9	.	.
Cc1cc(O)c(-c2cc(C(=O)Nc3ccc(S(=O)(=O)N4CCOCC4)cc3)[nH]n2)cc1C	-2.3	13.8	-12.9	-10.3	2.0	2.7	.
